Activity calls are given as the source filed them.
Legend:
[1] = system: Plasmodium falciparum Sir2 (PF13_0152, Sir2A); assay: Plasmodium falciparum Sir2A binding compounds – biochemical, small-molecule microarray, 635 nm fluorescence, primary screen (AID 1098); settings: fluorescence 635 nm, higher = more signal;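 note: score merges spot fluorescence intensity with its signal-to-noise ratio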
[2] = probe aDKK1 binding to arrayed compounds – biochemical, biotinylated probe, 635/667 nm fluorescence, primary screen (AID 1099); settings: small-molecule microarray, higher = more signal;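 note: score merges 667nm spot fluorescence with signal to noise across triplicate slides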
[3] = probe aCHRDL2 binding to arrayed compounds – biochemical, biotinylated probe, 635/667 nm fluorescence, primary screen (AID 1100); settings: small-molecule microarray, higher = more signal
[4] = change in splice reporter luminescence, either direction, cell-based, HEK293, spliceosome inhibition project, primary screen (AID 1101); settings: HEK293 splicing luciferase reporter, 24 h, higher = more signal, called active from +8 up or from −8 down;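 note: HEK293 cells carrying a splicing-competent luciferase reporter gene; test concentration not given here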
[5] = target: Fibroblast growth factor 10 (Homo sapiens) (UniProt O15520); assay: compounds binding fibroblast growth factor 10 – biochemical, small-molecule microarray, 635 nm fluorescence, primary screen (AID 1102); settings: FGF10 binding, fluorescence 635 nm, higher = more signal
Sequence of Fibroblast growth factor 10 (Homo sapiens) (O15520 whole entry, looked up): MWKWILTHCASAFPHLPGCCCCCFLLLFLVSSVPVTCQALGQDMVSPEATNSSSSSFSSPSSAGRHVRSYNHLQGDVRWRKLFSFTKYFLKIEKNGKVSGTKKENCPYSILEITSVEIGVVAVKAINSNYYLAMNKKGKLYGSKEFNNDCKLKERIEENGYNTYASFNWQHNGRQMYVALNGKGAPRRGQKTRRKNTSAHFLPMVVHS

[6] = system: glycogen synthase kinase-3 (GSK3A per assay name; protocol says GSK3B); assay: compounds binding glycogen synthase kinase-3 – biochemical, small-molecule microarray, 635 nm fluorescence, GSK3A, primary screen (AID 1103); settings: fluorescence 635 nm, higher = more signal; note: the record names both GSK3A and GSK3B
[7] = target: Epidermal growth factor receptor (Homo sapiens) (UniProt P00533); assay: compounds binding epidermal growth factor receptor – biochemical, small-molecule microarray, 635 nm fluorescence, primary screen (AID 1104); settings: EGFR binding, higher = more signal;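 note: score merges 667 nm emission intensity with spot signal to noise over triplicate slides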
Sequence of Epidermal growth factor receptor (Homo sapiens) (P00533 whole entry, looked up): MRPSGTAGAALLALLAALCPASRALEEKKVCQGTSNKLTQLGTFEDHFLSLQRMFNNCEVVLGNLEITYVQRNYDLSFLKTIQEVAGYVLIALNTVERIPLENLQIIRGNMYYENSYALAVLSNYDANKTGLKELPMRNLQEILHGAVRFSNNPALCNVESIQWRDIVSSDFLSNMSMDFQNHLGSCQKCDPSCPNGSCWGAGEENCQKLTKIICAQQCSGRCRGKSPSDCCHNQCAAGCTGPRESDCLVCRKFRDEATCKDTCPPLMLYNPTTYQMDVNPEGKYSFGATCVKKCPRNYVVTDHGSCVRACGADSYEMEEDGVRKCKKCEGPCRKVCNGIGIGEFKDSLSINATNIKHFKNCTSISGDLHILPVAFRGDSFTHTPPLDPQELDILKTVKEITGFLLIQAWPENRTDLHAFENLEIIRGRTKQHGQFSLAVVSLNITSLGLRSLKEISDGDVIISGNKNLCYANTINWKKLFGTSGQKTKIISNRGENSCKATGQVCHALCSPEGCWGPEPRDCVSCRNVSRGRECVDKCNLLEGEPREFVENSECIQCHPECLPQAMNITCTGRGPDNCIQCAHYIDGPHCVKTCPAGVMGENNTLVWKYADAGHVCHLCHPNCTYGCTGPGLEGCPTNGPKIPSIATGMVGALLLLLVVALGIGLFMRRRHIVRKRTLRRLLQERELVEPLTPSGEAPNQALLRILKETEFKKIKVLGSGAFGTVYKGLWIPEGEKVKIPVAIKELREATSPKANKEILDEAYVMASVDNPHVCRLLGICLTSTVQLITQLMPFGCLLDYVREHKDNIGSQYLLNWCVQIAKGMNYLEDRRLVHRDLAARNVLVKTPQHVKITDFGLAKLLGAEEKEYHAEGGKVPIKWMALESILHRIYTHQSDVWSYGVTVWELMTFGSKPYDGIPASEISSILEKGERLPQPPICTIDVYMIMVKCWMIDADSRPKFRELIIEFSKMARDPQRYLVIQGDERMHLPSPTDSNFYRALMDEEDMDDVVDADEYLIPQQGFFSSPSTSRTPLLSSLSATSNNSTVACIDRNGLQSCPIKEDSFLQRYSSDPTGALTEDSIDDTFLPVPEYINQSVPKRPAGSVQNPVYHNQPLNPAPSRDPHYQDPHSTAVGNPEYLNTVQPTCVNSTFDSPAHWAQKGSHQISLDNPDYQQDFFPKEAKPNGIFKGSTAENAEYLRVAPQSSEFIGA

[8] = target: Follistatin-related protein 3 (Homo sapiens) (UniProt O95633); assay: compounds binding follistatin-related protein 3 – biochemical, small-molecule microarray, 635 nm fluorescence, primary screen (AID 1105); settings: FSTL3 binding, higher = more signal;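 note: score merges emission near 667 nm and signal to noise per printed spot across three slides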
Sequence of Follistatin-related protein 3 (Homo sapiens) (O95633 whole entry, looked up): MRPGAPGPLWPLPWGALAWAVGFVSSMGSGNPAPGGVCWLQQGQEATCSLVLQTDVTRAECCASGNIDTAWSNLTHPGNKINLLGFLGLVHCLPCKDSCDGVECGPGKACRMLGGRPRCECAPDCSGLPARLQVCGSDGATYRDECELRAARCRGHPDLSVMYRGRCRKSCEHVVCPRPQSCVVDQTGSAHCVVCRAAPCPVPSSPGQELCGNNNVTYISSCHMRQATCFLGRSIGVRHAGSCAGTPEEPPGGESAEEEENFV

[9] = target: Dickkopf-related protein 1 (Homo sapiens) (UniProt O94907); assay: small molecules binding DKK1 protein – biochemical, small-molecule microarray, 635 nm fluorescence scan, primary screen (AID 1106); settings: higher = more signal;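 note: score merges emission near 667 nm with signal to noise over three replicate slides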
Sequence of Dickkopf-related protein 1 (Homo sapiens) (O94907 whole entry, looked up): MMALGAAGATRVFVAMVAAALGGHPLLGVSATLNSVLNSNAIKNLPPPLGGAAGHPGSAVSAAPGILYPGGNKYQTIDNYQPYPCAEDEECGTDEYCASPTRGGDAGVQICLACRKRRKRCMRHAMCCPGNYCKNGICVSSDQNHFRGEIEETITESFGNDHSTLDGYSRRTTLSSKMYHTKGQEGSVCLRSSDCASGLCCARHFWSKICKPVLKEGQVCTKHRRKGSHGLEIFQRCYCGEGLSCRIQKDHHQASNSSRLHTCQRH

[10] = system: Inhibin beta A chain (activin A); assay: small molecules binding activin A – biochemical, small-molecule microarray, 635 nm fluorescence scan, primary screen (AID 1107); settings: INHBA, higher = more signal;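 note: mouse activin A protein probed at 4.33 µg/mL on printed slides; score merges bound-protein fluorescence near 667 nm with spot signal-to-noise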
[11] = system: Human papillomavirus type 1a protein E7 (residues 44-93); assay: small molecules binding HPV E7 44-93 – biochemical, small-molecule microarray, residues 44-93, 635 nm fluorescence, primary screen (AID 1108); settings: fluorescence 635 nm, higher = more signal;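 note: E7 fragment applied at 1 µg/mL in TBST for 1 h at 4 C; score combines spot fluorescence with its signal to noise ratio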
[12] = hepatitis C replication reporter changes, two-sided – Huh7 cells, luciferase reporter, HCV replication inhibitor project, primary screen (AID 1109); settings: Huh7 HCV replicon luciferase reporter, 48 h; higher = more signal;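 note: huh7 hepatoma cells harbouring a luciferase neomycin HCV replicon reporter; luciferase luminescence as measure of HCV replicon replication; test concentration not given here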
[13] = target: Left-right determination factor 2 (Homo sapiens) (UniProt O00292); assay: small molecules binding LEFTY2 protein – biochemical, small-molecule microarray, 635 nm fluorescence scan, primary screen (AID 1110); settings: higher = more signal
Sequence of Left-right determination factor 2 (Homo sapiens) (O00292 whole entry, looked up): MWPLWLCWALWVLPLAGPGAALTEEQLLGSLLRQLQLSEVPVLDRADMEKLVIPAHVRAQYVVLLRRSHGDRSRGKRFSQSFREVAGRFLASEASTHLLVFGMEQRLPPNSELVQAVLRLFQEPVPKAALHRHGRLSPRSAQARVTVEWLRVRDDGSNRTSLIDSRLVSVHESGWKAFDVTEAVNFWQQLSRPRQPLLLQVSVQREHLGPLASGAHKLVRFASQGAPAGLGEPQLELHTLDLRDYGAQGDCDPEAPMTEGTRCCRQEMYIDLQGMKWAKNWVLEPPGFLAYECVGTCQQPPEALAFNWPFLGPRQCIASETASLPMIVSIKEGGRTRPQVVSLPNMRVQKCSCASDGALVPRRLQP

[14] = target: Calmodulin-1 (Homo sapiens) (UniProt P0DP23); assay: small molecules binding calmodulin-1 with EGTA – biochemical, small-molecule microarray, Cy5-labelled CALM1, profiling panel (AID 1111); settings: Cy5-CALM1 binding fluorescence, higher = more signal;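 note: labelled calmodulin applied in Tris saline Tween buffer holding calcium plus EGTA and DTT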
[15] = target: Calmodulin-1 (Homo sapiens) (UniProt P0DP23); assay: small molecules binding Ca-loaded calmodulin-1 – biochemical, small-molecule microarray, Cy5-labelled CALM1, plus calcium, artefact control for SMM control-protein annotation, profiling panel (AID 1112); settings: Cy5-CALM1 binding fluorescence, higher = more signal;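 note: score merges spot fluorescence with signal to noise from triplicate slides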
[16] = probe aWnt5a binding to arrayed compounds – biochemical, biotinylated probe, 635/667 nm fluorescence, primary screen (AID 1113); settings: small-molecule microarray, higher = more signal;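 note: score merges 667 nm fluorescence intensity with signal-to-noise per printed feature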
[17] = probe aShh binding to arrayed compounds – biochemical, biotinylated probe, 635/667 nm fluorescence, primary screen (AID 1114); settings: small-molecule microarray, higher = more signal;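 note: probe is biotin-labelled aShh protein from a stem cell growth factor screen; measures binding of labelled protein to compounds printed on the slide; score merges feature fluorescence at 667 nm with signal-to-noise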
[18] = probe aNog binding to arrayed compounds – biochemical, biotinylated probe, 635/667 nm fluorescence, primary screen (AID 1115); settings: small-molecule microarray, higher = more signal;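 note: probe is biotinylated aNog protein used at 0.15 µg/mL for 1 h at 4 C; z-score combines 667 nm fluorescence of each spot with its signal to noise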
[19] = target: Torsin-1A-interacting protein 1 (Homo sapiens) (UniProt Q5JTV8); assay: compound microarray binding of lysate hLAP1 – cell lysate, small-molecule microarray, COS7 lysate, 635/667 nm fluorescence, primary screen (AID 1116); settings: 635 nm fluorescence, higher = more signal
Sequence of Torsin-1A-interacting protein 1 (Homo sapiens) (Q5JTV8 whole entry, looked up): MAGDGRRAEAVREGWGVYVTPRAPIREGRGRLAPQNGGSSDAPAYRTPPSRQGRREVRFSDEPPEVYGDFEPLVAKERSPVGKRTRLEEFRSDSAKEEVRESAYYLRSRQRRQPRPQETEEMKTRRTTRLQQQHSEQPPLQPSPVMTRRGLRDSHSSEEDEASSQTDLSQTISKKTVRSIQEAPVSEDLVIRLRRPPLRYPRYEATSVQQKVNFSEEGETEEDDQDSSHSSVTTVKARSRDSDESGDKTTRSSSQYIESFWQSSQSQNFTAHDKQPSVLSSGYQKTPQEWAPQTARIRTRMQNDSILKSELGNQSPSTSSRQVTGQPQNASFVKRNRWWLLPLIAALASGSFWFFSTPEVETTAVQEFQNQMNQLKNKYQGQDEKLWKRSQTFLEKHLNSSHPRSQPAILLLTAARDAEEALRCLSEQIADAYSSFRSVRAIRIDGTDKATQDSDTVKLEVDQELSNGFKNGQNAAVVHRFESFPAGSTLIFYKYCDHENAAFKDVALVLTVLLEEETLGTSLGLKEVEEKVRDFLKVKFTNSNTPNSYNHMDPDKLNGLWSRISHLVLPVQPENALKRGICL

[20] = target: Alpha-bungarotoxin (Bungarus multicinctus) (UniProt P60615); assay: compounds binding labelled alpha-BTX control protein – biochemical, small-molecule microarray, Alexa647 label, 635/667 nm fluorescence, artefact control for SMM control protein annotation, profiling panel (AID 1117); settings: alpha-BTX-A647 binding fluorescence, higher = more signal
Sequence of Alpha-bungarotoxin (Bungarus multicinctus) (P60615 whole entry, looked up): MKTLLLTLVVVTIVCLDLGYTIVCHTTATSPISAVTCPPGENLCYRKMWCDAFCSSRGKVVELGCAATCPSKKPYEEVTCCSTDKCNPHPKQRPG

SMILES | composite z-score [1] | composite z-score [2] | composite z-score [3] | z-score [4] | composite z-score [5] | composite z-score [6] | composite z-score [7] | composite z-score [8] | composite z-score [9] | composite z-score [10] | composite z-score [11] | z-score [12] | composite z-score [13] | composite z-score [14] | composite z-score [15] | composite z-score [16] | composite z-score [17] | composite z-score [18] | composite z-score [19] | composite z-score [20]
CC(C)(C)C(=O)N[C@@H](c1ccc(Cl)cc1)[C@]1(C)C[C@H]1C1CCCCC1 | 0.705 | 0.701 | 0.933 | -0.455 (inactive) | 0.521 | 1.28 | -0.19 | 0.233 | 0.0399 | 0.998 | 1.19 | -0.409 | -0.487 | 1.27 | 1.1 | 0.197 | 0.838 | 2.13 | 1.94 | 2.02
[N-]=[N+]=Nc1ccccc1C[C@@]1(C(=O)NCCN2CCOCC2)N=C(c2ccc(OCCCO)cc2)O[C@@H]1c1ccccc1 | 1.57 | 0.532 | 0.915 | -0.724 (inactive) | 1.35 | 1.29 | 0.245 | 1.21 | 0.461 | 0.847 | 1.47 | -1.32 | 0.248 | 0.797 | -0.3 | -0.0303 | 0.315 | -0.462 | 0.819 | 0.597
O=C1O[C@@H](c2ccccc2)[C@@H](c2ccccc2)N2[C@@H](c3ccc(OCCO)cc3)[C@]3(C(=O)Nc4ccccc43)[C@@H](C(=O)NC[C@H](O)c3ccccc3)[C@H]12 | 1.17 | 0.189 | 0.2 | -0.203 (inactive) | 0.55 | 0.445 | 0.566 | 0.33 | 0.334 | 0.632 | 1.28 | -2.1 | 1.04 | 0.158 | 0.0233 | -0.0768 | -0.2 | 0.0597 | 1.3 | 0.362
COCCOC(=O)N1C(=O)[C@@]2(c3cc(C#CC4(O)CCCCCC4)ccc31)[C@H](c1ccc(O)cc1)N1[C@H](c3ccccc3)[C@H](c3ccccc3)OC(=O)[C@H]1[C@@H]2C(=O)Nc1nc2ccccc2s1 | 0.483 | 1.17 | 0.784 | -0.54 (inactive) | 1.35 | 1.31 | 0.487 | 1.38 | 0.857 | 1.33 | 1.36 | -0.768 | 0.463 | 2.01 | 0.516 | 0.0932 | -0.131 | 3.16 | 1.35 | 2.21

Source: PubChem BioAssay
